Test results: PubChem BioAssay AID927 (National Center for Advancing Translational Sciences (NCATS), 2007)
Among all 60,000 compounds or so, about 65 (0.1%) were called active. The list comes from a sample in which actives are over-represented; it also holds similar structures and randomly drawn compounds. A number with no mark means an inactive call. The call rests on the fitted dose curve; in most records, active means well fitted inhibition curve with a large enough effect; inconclusive means small, poorly fitted or top-dose-only effect; inactive means no such curve, though single readings can be large or run the other way.

What follows are molecules tested against Ubiquitin carboxyl-terminal hydrolase 2 (Homo sapiens) (UniProt O75604) (assay: qHTS Assay for Inhibitors of Ubiquitin-specific Protease USP2a). Conditions: USP2a enzymatic assay; Potency: qHTS inhibition; series mostly up to 38.3 µM; activity change, negative = inhibition: at the top concentration.
Description: NIH Molecular Libraries Screening Centers Network [MLSCN]
NIH Chemical Genomics Center [NCGC]
PI Name: Nicholson, Ben. Progenra Inc, Malvern, PA
Homeostasis of cellular proteins is maintained through a combination of synthesis and degradation. The pathway that accounts for the majority of protein degradation is the ubiquitin-proteasomal pathway. Ubiquitin (Ub) is highly conserved in all cells and the generation of a multi-Ub chain typically targets proteins for degradation by the proteasome. However, ubiquitination is highly reversible and dynamic. Deubiquitination, the reverse process, is catalyzed through the action of enzymes referred to as isopeptidases or deubiquitinating enzymes (DUBs). This group of enzymes is collectively responsible for maintaining adequate pools of free ubiquitin and regulating the ubiquitination status of cellular proteins. The class of DUBs referred to as the ubiquitin-specific proteases (USP) family functions endoproteolytically to cleave Ub chains from a wide range of protein substrates. USP2a deubiquitinates fatty acid synthase (FASN) which has recently been identified as an emerging oncology target. To identify inhibitors of USP2a a cell-free assay was employed.
The reporter enzyme chosen is phospholipase A2 (PLA2), which has an absolute requirement for a free amino terminus. Thus, fusion of a UBL to the N-terminus of PLA2 inactivates PLA2. When the UBL-PLA2 reporter enzyme is cleaved by USP2, the activated reporter can subsequently act on its substrate, which is the commercially available NBD C6-HPC (Invitrogen). Thus, this coupled assay gives a fluorescent read-out, which is generated through the cleavage of the PLA2 reporter enzyme. The assay, developed by Progenra, Inc. uses Ub-PLA2 and USP2a at near equal and low (nM) amounts and has been licensed for sale by LifeSensors, Inc. as the Ub-IsoPro1 kit.
NCGC Assay Protocol Summary:
The assay buffer, prepared fresh at the day of the assay, contains 20mM Tris-HCl pH 8.0, 2mM CaCl2, 2mM beta-Mercaptoethanol, 0.1% DMSO. 3ul of 40nM (20nM final) USP2 core, which is stored on ice, is dispensed into a medium-binding black solid Kalypsys 1,536 well plate using the Kalypsys dispenser. The assay plate is then pinned with 23nL compound with the Kalypsys pintool in columns 5-48. The controls are pinned as follows: column 1&2 two-fold dilutions of 2M NEM in duplicate; column 3 DMSO; column 4 2M NEM (final concentration 38.2mM). The assay plate is incubated at RT for 30min. Subsequently, 3uL of 40nM (20nM final) Ub-PLA2 and 40uM (20uM final) NBD C6-HPC (stored on ice and protected from light) were dispensed into the plate using the Kalypsys dispenser. Plates were read immediately (0 Hour) on an Envision (Perkin Elmer) plate reader using the following wavelengths Ex 460nm /Em 535nm. Then, the assay plates were incubated for 2.5 hours and read again on the Envision using the same settings
Data were normalized to the to AC100 inhibition (NEM). Concentration-response curves were fitted to the normalized data and the concentration-response curves were then classified based on curve quality (r2), response magnitude and degree of measured activity. The time zero reading was used to flag fluorescence artifacts.
Keywords: ubiquitination, deubiquitination, proteases, profluorescent, MLSMR, MLSCN, NIH Roadmap, qHTS, NCGC
Further: nearly all actives have a fitted effect of over 60% in size.
Potency means the concentration at half of the fitted maximal effect.

Sequence of Ubiquitin carboxyl-terminal hydrolase 2 (Homo sapiens) (O75604 whole entry, looked up): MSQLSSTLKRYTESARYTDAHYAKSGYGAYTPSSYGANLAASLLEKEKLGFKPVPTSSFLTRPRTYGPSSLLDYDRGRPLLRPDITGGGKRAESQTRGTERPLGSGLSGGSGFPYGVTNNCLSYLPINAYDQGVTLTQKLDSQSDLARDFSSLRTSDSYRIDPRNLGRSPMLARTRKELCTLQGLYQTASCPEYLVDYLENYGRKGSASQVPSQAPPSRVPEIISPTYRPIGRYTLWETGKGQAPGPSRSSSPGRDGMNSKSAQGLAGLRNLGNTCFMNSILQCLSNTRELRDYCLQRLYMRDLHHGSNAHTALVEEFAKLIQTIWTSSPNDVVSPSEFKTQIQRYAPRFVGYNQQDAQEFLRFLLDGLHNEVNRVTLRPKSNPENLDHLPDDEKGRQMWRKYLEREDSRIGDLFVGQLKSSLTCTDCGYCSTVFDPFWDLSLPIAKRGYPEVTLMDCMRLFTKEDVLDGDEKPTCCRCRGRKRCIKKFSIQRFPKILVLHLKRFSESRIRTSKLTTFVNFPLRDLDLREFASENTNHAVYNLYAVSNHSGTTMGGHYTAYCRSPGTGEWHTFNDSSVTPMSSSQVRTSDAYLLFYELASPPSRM

Structure (SMILES)	activity change, negative = inhibition	Potency
CC(=O)c1c(N2CCOCC2)nc(=S)n(-c2cc(C)ccc2C)c1C	-3.02%	
CC1(C)CC(=O)C(C=NCCC2=CCCCC2)=C(O)C1	6.05% [at 7.66 µM]	
CC(=O)N1CCN(CCN=CC2=C(O)CC(C)(C)CC2=O)CC1	0.95%	
CCC1=C/C(=C\c2ccc3c(c2)OCO3)C(=O)S1	41.1%	
COC(=O)COc1ccc(S(=O)(=O)N2CCOCC2)cc1	3.69%	
CC(=O)C1C(c2cccc(Oc3ccccc3)c2)NC(=O)NC1(O)C(F)(F)F (stereo not drawn)	9.93%	
CCOc1cccc(C(=O)Nc2cccnc2)c1	3.24%	
O=C(O)C(O)[C@@](O)(Cc1ccc(O)cc1)C(=O)O (stereo partly drawn)	-9.13%	
CC(=O)N1CCC2(CCCN(Cc3ccc(C#N)cc3)C2)CC1	15.6%	
CC1(C)CC(=O)C=C(NCCCN2CCCC2=O)C1	-3.87%	
O=C(O)c1ccc(COCC(F)(F)F)cc1	-7.83%	
CCOC(=O)C1=C(C)NC(C)=C(C(=O)OCC)C1C1=COCCO1	-3.29%	
Cc1c(S(=O)(=O)O)oc2c1C(=O)C(=O)c1c-2ccc2c1CCCC2(C)C	28.5%	
CSCCC(NC(=O)c1ccc(=O)n(C)n1)c1nc2ccccc2[nH]1 (stereo not drawn)	0.955%	
CCCCNc1nc2ccccc2nc1NS(=O)(=O)c1cccs1	11.4%	
CC(C)NC(=O)N1CCCC2(CCN(C(=O)c3cccn3C)CC2)C1		10 µM (active)
Fc1cccc(/C=N\N=C/c2cccc(F)c2)c1	-4.64%	
CC(C)OCCCNC(=O)C1CC(=O)N(C2CCCCCCC2)C1 (stereo not drawn)	6.61%	
FC(F)(F)c1ccccc1-c1nc(-n2ccnc2)c2ccccc2n1	-26.3%	
Cc1ccc(NC(=O)C2CC(c3ccc(F)cc3)=NO2)cc1 (stereo not drawn)	-1.08%	
CCC1CCCCN1C(=O)Nc1cccc(NC(=O)N2CCCCC2CC)c1 (stereo not drawn)	20.3%	
CCS(=O)(=O)N1CCCC(C(=O)NCCCN(C)Cc2ccccc2)C1 (stereo not drawn)	4.58%	
COc1ccc(C2CC(=O)C=C(NCC3CCCO3)C2)cc1 (stereo not drawn)	2.62%	
O=c1c(-c2cc(F)cc(F)c2)nc2cnc(Oc3ccccc3)nc2n1C[C@H]1CCCO1	58.2%	
CC1(C)OC2CC3C4CCC5=CC(=O)CCC5(C)C4(F)C(O)CC3(C)[C@]2(C(=O)CCl)O1 (stereo partly drawn)	32.2%	
COC1[C@H](OC(N)=O)C(O)[C@H](Oc2ccc3c(O)c(NC(=O)c4ccc(O)c(CC=C(C)C)c4)c(=O)oc3c2C)OC1(C)C (stereo partly drawn)	5.79%	
Cc1ccc(S(=O)(=O)N(C)CC(=O)NC2CCCC2)cc1	6.82%	

Structure (SMILES)	activity change, negative = inhibition	Potency
CN1CCCC1CCO[C@@](C)(c1ccccc1)c1ccc(Cl)cc1 (stereo partly drawn)	-0.877%	
CCN(CC)CCN1C(=O)C(=O)/C(=C(/O)c2ccccc2)C1c1ccccc1F (stereo not drawn)	6.03%	
CC(=O)c1c(N2CCOCC2)nc(=S)n(Cc2ccccc2)c1C	3.47%	
CS(=O)(=O)N1CCC2(CC1)CN(Cc1cc(C(F)(F)F)cc(C(F)(F)F)c1)C2	22.6%	
CCCCCCOC(=O)NCC(O)c1ccccc1 (stereo not drawn)	7.61%	
CCCC(CCC(=O)OC)(C(=O)OCC)c1csc(N)n1 (stereo not drawn)	-12.5%	
CC(=O)Nc1ccc(S(=O)(=O)N2CCC(N(C)CCC(C)C)CC2)cc1	4%	
O=C(O)c1ccc(F)c(S(=O)(=O)Nc2ccccc2)c1	-5.39%	
CCOc1ccccc1Nc1nnc(SCc2ccc(C(=O)OC)o2)s1	10.2%	
O=C(NCCCNCc1ccccc1)c1ccc(/C=N/O)nc1	5.49% [at 7.66 µM]	
CC1(C)OC2CC(=O)OC[C@@]23C1CC(=O)[C@]1(C)C3CC[C@@]2(C)C(c3ccoc3)OC(=O)C3O[C@@]321 (stereo partly drawn)	-0.539%	
Nc1nc2nc(Cl)[nH]c2c(=O)[nH]1	18.5%	
COC(=O)[C@H](Cc1ccccc1)NC(=O)N1CC(C)OC(C)C1 (stereo partly drawn)	-0.592%	
CSCCC1NC2(C(=O)Nc3ccc(Cl)cc32)[C@@H]2C(=O)N(C3CCCC3)C(=O)[C@H]12 (stereo partly drawn)	52.4%	
O=C(CSc1nnc(-c2cccs2)n1-c1ccccc1)N1CCN(C(=O)c2ccco2)CC1	-9.08%	
COC(=O)[C@H](C)NC(=O)Nc1ccc(OC(F)(F)F)cc1	2.63%	
Cc1c(O)cc(O)c2c(=O)c(-c3ccc(O)cc3)coc12	-6.86%	
COc1ccc2occ(C(=O)c3ccc(N=C(C)N(C)C)cc3)c2c1	11.4%	
CC(NC(=O)Nc1ccccc1)c1ccccc1 (stereo not drawn)	1.41%	
CCOC(=O)c1ccc(NC(=O)CSc2nnc(COc3ccccc3OC)n2C)cc1	9.55%	
COCCn1c(=O)c(-c2cc(F)cc(F)c2)nc2cnc(N3CCNCC3)nc21	91.7%	
O=C(O)C1CCN1C1CCCCC1 (stereo not drawn)	-1.2%	
COc1cc(OC)c(NC(=O)c2ccc(Br)o2)cc1Cl	12% [at 7.66 µM]	
COc1ccccc1CCn1c(=O)c(-c2cn(C)c3ccccc23)nc2cncnc21	195%	
NC(=O)C1CC=CCC1C(=O)OCC(Cl)=C(Cl)Cl (stereo not drawn)	12.5%	
CC1C(O)CC2C(C(=O)O)=CO[C@@H](O[C@H]3OC(CO)C(O)C(O)C3O)C21 (stereo partly drawn)	-4.3%	
